Data reported in the supplement of paper PMC4466140.

The binders below were run against AgAbp1 (assay: SPOT peptide array binding signal intensity (averaged, normalized) (arbitrary units (background-subtracted, floor 0; scale differs between SH3 domains)); higher = stronger binding of the SH3 domain to the peptide).
In short: (§1)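 The binding signal is the normalized, background-subtracted spot intensity averaged over replicates; its arbitrary units differ between domains. It was obtained by incubating 10 μg/ml GST-fused SH3 domains from four yeast species overnight at 4°C in TBS-based blocking buffer on cellulose membranes with synthetic 15-mer peptides, cysteines replaced by serines, then detecting with anti-GST antibody, HRP anti-mouse secondary and luminol.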

| Binder | SPOT peptide array binding signal intensity |
| --- | --- |
| EQEEIAPSLPSRNSI | 6 |

What follows are binders tested against AgBbc1 in the same assay as above.
In short: as §1

| Binder | SPOT peptide array binding signal intensity |
| --- | --- |
| EQEEIAPSLPSRNSI | ≤ 0 |

What follows are binders tested against AgBem1-D1 in the same assay as above.
In short: as §1

| Binder | SPOT peptide array binding signal intensity |
| --- | --- |
| EQEEIAPSLPSRNSI | ≤ 0 |

Each binder was assayed against AgBzz1-D1 in the same assay as above.
In short: as §1

| Binder | SPOT peptide array binding signal intensity |
| --- | --- |
| EQEEIAPSLPSRNSI | 10.5 |

These binders were tested against AgBzz1-D2 in the same assay as above.
In short: as §1

| Binder | SPOT peptide array binding signal intensity |
| --- | --- |
| EQEEIAPSLPSRNSI | 1 |

What follows are binders tested against AgCyk3 in the same assay as above.
In short: as §1

| Binder | SPOT peptide array binding signal intensity |
| --- | --- |
| EQEEIAPSLPSRNSI | ≤ 0 |

What follows are binders tested against AgFus1 in the same assay as above.
In short: as §1

| Binder | SPOT peptide array binding signal intensity |
| --- | --- |
| EQEEIAPSLPSRNSI | ≤ 0 |

Each binder was assayed against AgHof1 in the same assay as above.
In short: as §1

| Binder | SPOT peptide array binding signal intensity |
| --- | --- |
| EQEEIAPSLPSRNSI | 4.25 |

What follows are binders tested against AgHse1 in the same assay as above.
In short: as §1

| Binder | SPOT peptide array binding signal intensity |
| --- | --- |
| EQEEIAPSLPSRNSI | ≤ 0 |

Each binder was assayed against AgLsb1 in the same assay as above.
In short: as §1

| Binder | SPOT peptide array binding signal intensity |
| --- | --- |
| EQEEIAPSLPSRNSI | 17.5 |

These binders were tested against AgLsb4 in the same assay as above.
In short: as §1

| Binder | SPOT peptide array binding signal intensity |
| --- | --- |
| EQEEIAPSLPSRNSI | 1050 |

What follows are binders tested against AgMyo5 in the same assay as above.
In short: as §1

| Binder | SPOT peptide array binding signal intensity |
| --- | --- |
| EQEEIAPSLPSRNSI | ≤ 0 |

These binders were tested against AgNbp2 in the same assay as above.
In short: as §1

| Binder | SPOT peptide array binding signal intensity |
| --- | --- |
| EQEEIAPSLPSRNSI | 10 |

The binders below were run against AgRvs167 in the same assay as above.
In short: as §1

| Binder | SPOT peptide array binding signal intensity |
| --- | --- |
| EQEEIAPSLPSRNSI | 3 |

Each binder was assayed against AgSho1 in the same assay as above.
In short: as §1

| Binder | SPOT peptide array binding signal intensity |
| --- | --- |
| EQEEIAPSLPSRNSI | ≤ 0 |

These binders were tested against AgSla1-D1-D2 in the same assay as above.
In short: as §1

| Binder | SPOT peptide array binding signal intensity |
| --- | --- |
| EQEEIAPSLPSRNSI | ≤ 0 |

The binders below were run against AgSla1-D3 in the same assay as above.
In short: as §1

| Binder | SPOT peptide array binding signal intensity |
| --- | --- |
| EQEEIAPSLPSRNSI | ≤ 0 |

The binders below were run against CaAbp1-D1 in the same assay as above.
In short: as §1

| Binder | SPOT peptide array binding signal intensity |
| --- | --- |
| EQEEIAPSLPSRNSI | ≤ 0 |

These binders were tested against CaAbp1-D2 in the same assay as above.
In short: as §1

| Binder | SPOT peptide array binding signal intensity |
| --- | --- |
| EQEEIAPSLPSRNSI | 7.5 |

Each binder was assayed against CaBbc1 in the same assay as above.
In short: as §1

| Binder | SPOT peptide array binding signal intensity |
| --- | --- |
| EQEEIAPSLPSRNSI | 5.5 |

Each binder was assayed against CaBem1-D1 in the same assay as above.
In short: as §1

| Binder | SPOT peptide array binding signal intensity |
| --- | --- |
| EQEEIAPSLPSRNSI | 2 |

What follows are binders tested against CaBzz1-D1 in the same assay as above.
In short: as §1

| Binder | SPOT peptide array binding signal intensity |
| --- | --- |
| EQEEIAPSLPSRNSI | ≤ 0 |

These binders were tested against CaBzz1-D2 in the same assay as above.
In short: as §1

| Binder | SPOT peptide array binding signal intensity |
| --- | --- |
| EQEEIAPSLPSRNSI | ≤ 0 |

What follows are binders tested against CaCyk3 in the same assay as above.
In short: as §1

| Binder | SPOT peptide array binding signal intensity |
| --- | --- |
| EQEEIAPSLPSRNSI | 1 |

What follows are binders tested against CaFus1 in the same assay as above.
In short: as §1

| Binder | SPOT peptide array binding signal intensity |
| --- | --- |
| EQEEIAPSLPSRNSI | 22 |

These binders were tested against CaHof1 in the same assay as above.
In short: as §1

| Binder | SPOT peptide array binding signal intensity |
| --- | --- |
| EQEEIAPSLPSRNSI | 1 |

What follows are binders tested against CaHse1 in the same assay as above.
In short: as §1

| Binder | SPOT peptide array binding signal intensity |
| --- | --- |
| EQEEIAPSLPSRNSI | 4 |

The binders below were run against CaLsb1 in the same assay as above.
In short: as §1

| Binder | SPOT peptide array binding signal intensity |
| --- | --- |
| EQEEIAPSLPSRNSI | 0.5 |

These binders were tested against CaLsb4 in the same assay as above.
In short: as §1

| Binder | SPOT peptide array binding signal intensity |
| --- | --- |
| EQEEIAPSLPSRNSI | 5990 |

The binders below were run against CaMyo5 in the same assay as above.
In short: as §1

| Binder | SPOT peptide array binding signal intensity |
| --- | --- |
| EQEEIAPSLPSRNSI | ≤ 0 |

These binders were tested against CaNbp2 in the same assay as above.
In short: as §1

| Binder | SPOT peptide array binding signal intensity |
| --- | --- |
| EQEEIAPSLPSRNSI | ≤ 0 |

Each binder was assayed against CaRvs167 in the same assay as above.
In short: as §1

| Binder | SPOT peptide array binding signal intensity |
| --- | --- |
| EQEEIAPSLPSRNSI | 43.8 |

Each binder was assayed against CaRvs167-3 in the same assay as above.
In short: as §1

| Binder | SPOT peptide array binding signal intensity |
| --- | --- |
| EQEEIAPSLPSRNSI | 1 |

What follows are binders tested against CaSho1 in the same assay as above.
In short: as §1

| Binder | SPOT peptide array binding signal intensity |
| --- | --- |
| EQEEIAPSLPSRNSI | ≤ 0 |

These binders were tested against CaSla1-D1-D2 in the same assay as above.
In short: as §1

| Binder | SPOT peptide array binding signal intensity |
| --- | --- |
| EQEEIAPSLPSRNSI | ≤ 0 |

These binders were tested against CaSla1-D3 in the same assay as above.
In short: as §1

| Binder | SPOT peptide array binding signal intensity |
| --- | --- |
| EQEEIAPSLPSRNSI | ≤ 0 |

The binders below were run against ScAbp1 in the same assay as above.
In short: as §1

| Binder | SPOT peptide array binding signal intensity |
| --- | --- |
| EQEEIAPSLPSRNSI | 14.5 |
